The structures appear in SMILES notation. Values joined by “and” are separate entries in the source; they are usually repeats but may differ in a detail not shown here. Equal values may be shown once. Results filed as inconclusive are left out. The source holds several records for some structures; these can differ, active in one and inactive in another. Active and inactive are the calls of the source. Rule for the calls, unless noted: active = hit-call score of the fitted dose curve at least 0.9, where 1 is the maximum; inactive = score below 0.9.

These results are taken from PubChem BioAssay (EPA / NIEHS).

Assay [1] has as its target human RAR-related Orphan Receptor gamma (RORg), RORC (gene 6097) (UniProt P51449). The experiment in a line: ATG_RORg_TRANS: Attagene TRANS-FACTORIAL HepG2 Assay for human RAR-related Orphan Receptor gamma (RORg) (AID 2283011; active = hit-call score of the fitted dose curve at least 0.9, where 1 is the maximum). An outline of the steps:
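Reporter transcripts from a transfected RORg-GAL4 chimera in HepG2 cells were quantified 24 h after dosing by RT-PCR, 6-FAM labelling, HpaI digestion and capillary electrophoresis; increases over DMSO baseline were fitted.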

The target in assay [2] is Retinoic acid receptor RXR-alpha (Homo sapiens) (UniProt P19793). As to the kind of experiment: ATG_RXRa_TRANS: Attagene TRANS-FACTORIAL HepG2 Assay for human Retinoid X Receptor alpha (RXRa) (AID 2283012; active = hit-call score of the fitted dose curve at least 0.9, where 1 is the maximum). In a few lines: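 Cells (HepG2) carried transiently transfected GAL4-responsive reporter units. Following a 24 h chemical incubation, reporter mRNA induction was read via RT-PCR fragment analysis; DMSO served as negative control and baseline.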

The target in assay [3] is human Retinoid X Receptor beta (RXRb), RXRB (gene 6257) (UniProt P28702). The experiment in a line: ATG_RXRb_TRANS: Attagene TRANS-FACTORIAL HepG2 Assay for human Retinoid X Receptor beta (RXRb) (AID 2283013; active = hit-call score of the fitted dose curve at least 0.9, where 1 is the maximum). In a few lines: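 Multiplexed TRANS reporter assay in HepG2; 24 h dosing; reporter mRNA by RT-PCR/CE fluorescence; gain-of-signal relative to DMSO.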
Assay [4] addresses human Thyroid Receptor alpha (THRa1), THRA (gene 7067) (UniProt P10827). As to the kind of experiment: ATG_THRa1_TRANS: Attagene TRANS-FACTORIAL HepG2 Assay for human Thyroid Receptor alpha (THRa1) (AID 2283014; active = hit-call score of the fitted dose curve at least 0.9, where 1 is the maximum). In a few lines:
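Transcripts from GAL4-UAS-driven reporters, measured after 24 h compound exposure by RT-PCR plus capillary electrophoresis of 6-FAM-labeled fragments, were fitted for gain of signal relative to DMSO. Cells: transiently transfected HepG2 expressing NR-Gal4 chimeras.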

Read-out in assay [5]: E-selectin (Homo sapiens) (UniProt P16581)
The experiment in a line: BSK_3C_Eselectin: BioMAP Diversity Plus: 3C Assay for Eselectin Biomarker Activity (AID 2283015).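 For outcome: cell surface E-selectin protein quantified by ELISA 24 h after dosing.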 To be noted: primary human endothelial cells (HUVEC); actives raise or lower the signal. In a few lines:
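E-selectin ELISA readout, fitted bidirectionally relative to DMSO, taken 24 h post-dosing in HUVEC cultures of the 3C system. Overt cytotoxicity tracked with sulforhodamine B staining of parallel wells.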

Read-out in assay [6]: Interleukin-1 alpha (IL1a), IL1A (gene 3552)
The experiment in a line: BSK_BE3C_IL1a: BioMAP Diversity Plus: BE3C Assay for Interleukin-1 alpha (IL1a) Biomarker Activity (AID 2283016). The settings on record: primary human bronchial epithelial cells; actives raise or lower the signal. In a few lines:
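Cultures of primary human bronchial epithelial cells receive test chemical. After 24 h, IL-1a is quantified by ELISA, while parallel wells are fixed in TCA and SRB-stained for total protein. Changes in either direction are fitted relative to DMSO.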

Read-out in assay [7]: Monocyte Chemoattractant Protein-1 (MCP1), CCL2 (gene 6347)
As to the kind of experiment: BSK_3C_MCP1: BioMAP Diversity Plus: 3C Assay for Monocyte Chemoattractant Protein-1 (MCP1) Biomarker Activity (AID 2283017). To be noted: primary human endothelial cells (HUVEC); actives raise or lower the signal. In a few lines: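 MCP-1 was measured by ELISA 24 h after dosing in primary HUVEC 3C cultures and fitted in both directions relative to DMSO; cytotoxicity was checked by SRB total-protein staining in parallel wells.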

Read-out in assay [8]: Monocyte Chemoattractant Protein-1 (MCP1), CCL2 (gene 6347)
The experiment in a line: BSK_4H_MCP1: BioMAP Diversity Plus: 4H Assay for Monocyte Chemoattractant Protein-1 (MCP1) Biomarker Activity (AID 2283018). The settings on record: primary human endothelial cells (HUVEC); actives raise or lower the signal. An outline of the steps:
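Readout: MCP-1 ELISA on compound-treated HUVEC, sampled 24 h post-dosing. Baseline and negative control DMSO; bidirectional fit. Overt toxicity checked alongside by sulforhodamine B protein staining at time of biomarker measurement.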

Read-out in assay [9]: Human Leukocyte Antigen - DR isotype (HLADR), HLA-DRA (gene 3122)
As to the kind of experiment: BSK_3C_HLADR: BioMAP Diversity Plus: 3C Assay for Human Leukocyte Antigen - DR isotype (HLADR) Biomarker Activity (AID 2283019). The settings on record: primary human endothelial cells (HUVEC); actives raise or lower the signal. In a few lines:
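Bidirectional fitting against DMSO was applied to the HLA-DR ELISA signal from human umbilical vein endothelial cells, 24 h post-dose. Cytotoxicity came from parallel SRB total-protein staining; 3C proliferation was counted by SRB at 48 h.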

Read-out in assay [10]: Interleukin-8 (IL8), CXCL8 (gene 3576)
As to the kind of experiment: BSK_3C_IL8: BioMAP Diversity Plus: 3C Assay for Interleukin-8 (IL8) Biomarker Activity (AID 2283020). To be noted: primary human endothelial cells (HUVEC); actives raise or lower the signal. In a few lines:
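Human vascular endothelial cells (umbilical vein) in the 3C system; IL-8 level detected by ELISA at 24 h post-dose, with DMSO as baseline.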

Read-out in assay [11]: Monokine induced gamma interferon (MIG), CXCL9 (gene 4283)
As to the kind of experiment: BSK_3C_MIG: BioMAP Diversity Plus: 3C Assay for Monokine induced gamma interferon (MIG) Biomarker Activity (AID 2283021).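 For AC50: MIG protein level measured by immunoassay in the treated endothelial cultures.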 The settings on record: primary human endothelial cells (HUVEC); actives raise or lower the signal. In a few lines:
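After 24 h of treatment, human umbilical vein endothelial cultures (3C system) had their MIG biomarker level determined by ELISA, with DMSO serving as negative control.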

Assay [12] in a line: BSK_3C_SRB: Viability Assessment in the BioMAP Diversity Plus: 3C Assay (AID 2283023).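 Note: fitted both ways against DMSO so a hit may be signal rise or drop.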 The settings on record: primary human endothelial cells (HUVEC). An outline of the steps: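 Cytotoxicity readout in parallel HUVEC 3C cultures: after 24 h compound exposure, cells fixed with 10% TCA, stained with 0.1% SRB and read at 560 nm. Gain or loss relative to DMSO fitted.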
Read-out in assay [13]: Matrix Metallopeptidase 1 (MMP1), MMP1 (gene 4312)
The experiment in a line: BSK_BE3C_MMP1: BioMAP Diversity Plus: BE3C Assay for Matrix Metallopeptidase 1 (MMP1) Biomarker Activity (AID 2283024). To be noted: primary human bronchial epithelial cells; actives raise or lower the signal. An outline of the steps:
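Dose cells, wait 24 h, run MMP1 ELISA; cells are human bronchial epithelial primaries. Both increases and decreases relative to DMSO counted.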

Assay [14] in a line: BSK_3C_Vis: BioMAP Diversity Plus: 3C Assay for Morphology Visualization (AID 2283025).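 For AC50: light microscopy image of cell morphology used as background control.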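 Note: fitted both ways so gain or loss versus DMSO counts.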 To be noted: primary human endothelial cells (HUVEC). An outline of the steps:
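Endothelial cells from human umbilical vein were treated with test chemicals for 24 h and inspected by light microscopy for changes in cell conformation.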

Assay [15] is described as follows: BSK_4H_SRB: Viability Assessment in the BioMAP Diversity Plus: 4H Assay (AID 2283027).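 Note: cells exposed to compound for 24 h before staining; curves fitted both ways versus DMSO so AC50 may be loss or gain.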 The settings on record: primary human endothelial cells (HUVEC). An outline of the steps:
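Human umbilical vein endothelial cells, 24 h after chemical dosing; total protein measured by 0.1% sulforhodamine B staining after 10% TCA fixation, read at 560 nm. Bidirectional fitting against DMSO.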

Read-out in assay [16]: Thrombomodulin, THBD (gene 7056)
As to the kind of experiment: BSK_3C_Thrombomodulin: BioMAP Diversity Plus: 3C Assay for Thrombomodulin Biomarker Activity (AID 2283029). The settings on record: primary human endothelial cells (HUVEC); actives raise or lower the signal. An outline of the steps:
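Thrombomodulin ELISA, human primary HUVEC, 24 h post-dose; data fitted in both directions relative to DMSO.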

Read-out in assay [17]: Urokinase-type plasminogen activator receptor (uPAR), PLAUR (gene 5329)
As to the kind of experiment: BSK_4H_uPAR: BioMAP Diversity Plus: 4H Assay for Urokinase-type plasminogen activator receptor (uPAR) Biomarker Activity (AID 2283030). The settings on record: primary human endothelial cells (HUVEC); actives raise or lower the signal. An outline of the steps:
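uPAR level read by ELISA on HUVEC cultures (BioMAP 4H) 24 h post-dosing, analyzed for gain or loss relative to DMSO. Parallel SRB staining assessed overt cytotoxicity.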

Read-out in assay [18]: Pselectin, SELP (gene 6403)
The experiment in a line: BSK_4H_Pselectin: BioMAP Diversity Plus: 4H Assay for Pselectin Biomarker Activity (AID 2283026). To be noted: primary human endothelial cells (HUVEC); actives raise or lower the signal. In a few lines: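 Human vascular endothelium from umbilical vein; P-selectin measured by ELISA at 24 h post-dose, with cytotoxicity checked by sulforhodamine B total-protein staining in parallel cultures (0.1% SRB after 10% TCA fixation, read at 560 nm).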

In assay [19] the target is human Vitamin D Receptor (VDR), VDR (gene 7421) (UniProt P11473). The experiment in a line: ATG_VDR_TRANS: Attagene TRANS-FACTORIAL HepG2 Assay for human Vitamin D Receptor (VDR) (AID 2283022; active = hit-call score of the fitted dose curve at least 0.9, where 1 is the maximum). An outline of the steps: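 Transactivation by an exogenous VDR-Gal4 chimera in transiently transfected HepG2 cells was measured as reporter transcript level 24 hours after chemical treatment. RT-PCR products were analysed by capillary electrophoresis and fitted in the positive direction relative to DMSO.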
Sequence of human Vitamin D Receptor (VDR), VDR (gene 7421) (P11473 whole entry, looked up, the tested form may be a part): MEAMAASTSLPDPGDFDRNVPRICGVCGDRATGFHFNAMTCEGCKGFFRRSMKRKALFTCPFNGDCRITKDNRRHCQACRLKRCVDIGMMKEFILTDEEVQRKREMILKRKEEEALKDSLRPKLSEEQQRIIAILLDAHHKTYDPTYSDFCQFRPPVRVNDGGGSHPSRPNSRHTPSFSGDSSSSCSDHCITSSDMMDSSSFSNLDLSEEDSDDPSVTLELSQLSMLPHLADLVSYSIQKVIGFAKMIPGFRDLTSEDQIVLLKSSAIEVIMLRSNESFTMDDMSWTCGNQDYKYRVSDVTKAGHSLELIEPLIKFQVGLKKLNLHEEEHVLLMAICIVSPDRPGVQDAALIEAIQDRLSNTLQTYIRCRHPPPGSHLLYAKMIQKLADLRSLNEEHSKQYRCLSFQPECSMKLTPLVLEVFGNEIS

Sequence of E-selectin (Homo sapiens) (P16581 whole entry, looked up): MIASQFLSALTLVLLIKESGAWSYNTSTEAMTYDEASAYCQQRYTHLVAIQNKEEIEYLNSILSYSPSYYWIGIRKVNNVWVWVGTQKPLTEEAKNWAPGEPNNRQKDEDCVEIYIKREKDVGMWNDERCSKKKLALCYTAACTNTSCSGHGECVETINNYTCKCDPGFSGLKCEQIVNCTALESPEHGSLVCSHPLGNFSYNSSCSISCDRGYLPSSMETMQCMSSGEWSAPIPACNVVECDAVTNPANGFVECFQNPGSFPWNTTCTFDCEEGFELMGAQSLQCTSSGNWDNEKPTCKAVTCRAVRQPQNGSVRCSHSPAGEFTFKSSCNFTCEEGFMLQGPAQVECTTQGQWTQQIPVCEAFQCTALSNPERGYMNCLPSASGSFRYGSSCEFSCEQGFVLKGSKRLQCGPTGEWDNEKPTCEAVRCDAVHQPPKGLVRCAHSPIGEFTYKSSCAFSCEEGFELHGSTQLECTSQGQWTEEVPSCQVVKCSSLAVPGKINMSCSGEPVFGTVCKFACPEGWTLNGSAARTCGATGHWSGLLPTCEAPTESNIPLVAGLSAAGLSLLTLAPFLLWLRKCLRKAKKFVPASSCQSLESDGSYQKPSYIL
Sequence of human Thyroid Receptor alpha (THRa1), THRA (gene 7067) (P10827 whole entry, looked up, the tested form may be a part): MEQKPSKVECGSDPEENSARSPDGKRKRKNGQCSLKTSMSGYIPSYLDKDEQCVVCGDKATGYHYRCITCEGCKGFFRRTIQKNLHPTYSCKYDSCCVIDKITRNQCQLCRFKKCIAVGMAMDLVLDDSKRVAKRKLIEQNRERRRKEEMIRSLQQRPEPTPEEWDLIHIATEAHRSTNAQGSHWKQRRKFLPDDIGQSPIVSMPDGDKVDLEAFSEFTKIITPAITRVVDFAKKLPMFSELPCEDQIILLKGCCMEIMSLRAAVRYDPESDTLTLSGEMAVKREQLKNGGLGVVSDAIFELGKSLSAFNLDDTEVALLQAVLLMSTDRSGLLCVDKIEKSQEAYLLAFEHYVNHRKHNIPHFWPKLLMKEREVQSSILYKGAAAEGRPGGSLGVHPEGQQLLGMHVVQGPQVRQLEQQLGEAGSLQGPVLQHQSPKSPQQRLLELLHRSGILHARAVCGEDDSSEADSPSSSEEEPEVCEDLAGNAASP
Sequence of Retinoic acid receptor RXR-alpha (Homo sapiens) (P19793 whole entry, looked up, the tested form may be a part): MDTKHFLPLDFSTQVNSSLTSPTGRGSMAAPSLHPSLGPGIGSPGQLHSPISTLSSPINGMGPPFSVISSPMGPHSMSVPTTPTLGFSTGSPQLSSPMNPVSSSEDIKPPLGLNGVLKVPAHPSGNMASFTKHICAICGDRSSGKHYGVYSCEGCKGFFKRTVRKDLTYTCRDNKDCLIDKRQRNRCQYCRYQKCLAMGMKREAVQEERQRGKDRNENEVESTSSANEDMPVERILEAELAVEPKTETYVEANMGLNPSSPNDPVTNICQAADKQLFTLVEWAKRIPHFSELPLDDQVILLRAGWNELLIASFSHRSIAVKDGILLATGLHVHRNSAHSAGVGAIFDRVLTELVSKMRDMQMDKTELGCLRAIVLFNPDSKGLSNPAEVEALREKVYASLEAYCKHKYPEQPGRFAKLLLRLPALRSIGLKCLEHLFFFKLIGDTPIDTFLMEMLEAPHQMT
Sequence of human Retinoid X Receptor beta (RXRb), RXRB (gene 6257) (P28702 whole entry, looked up): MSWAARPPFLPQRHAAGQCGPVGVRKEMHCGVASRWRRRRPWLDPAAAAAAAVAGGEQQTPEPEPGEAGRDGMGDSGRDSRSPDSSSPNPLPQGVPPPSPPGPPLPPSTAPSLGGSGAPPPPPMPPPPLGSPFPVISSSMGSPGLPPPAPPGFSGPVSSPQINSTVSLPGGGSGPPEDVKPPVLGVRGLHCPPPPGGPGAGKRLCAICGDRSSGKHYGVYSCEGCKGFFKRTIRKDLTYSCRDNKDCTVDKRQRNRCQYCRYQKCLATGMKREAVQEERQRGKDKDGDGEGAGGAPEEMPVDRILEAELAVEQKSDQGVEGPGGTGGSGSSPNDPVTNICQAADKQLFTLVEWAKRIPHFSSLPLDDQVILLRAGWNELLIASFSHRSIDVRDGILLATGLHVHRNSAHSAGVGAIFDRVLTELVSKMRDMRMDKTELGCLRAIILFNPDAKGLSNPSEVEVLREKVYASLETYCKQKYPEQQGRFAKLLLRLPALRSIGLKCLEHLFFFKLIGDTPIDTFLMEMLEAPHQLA
Sequence of human RAR-related Orphan Receptor gamma (RORg), RORC (gene 6097) (P51449 whole entry, looked up, the tested form may be a part): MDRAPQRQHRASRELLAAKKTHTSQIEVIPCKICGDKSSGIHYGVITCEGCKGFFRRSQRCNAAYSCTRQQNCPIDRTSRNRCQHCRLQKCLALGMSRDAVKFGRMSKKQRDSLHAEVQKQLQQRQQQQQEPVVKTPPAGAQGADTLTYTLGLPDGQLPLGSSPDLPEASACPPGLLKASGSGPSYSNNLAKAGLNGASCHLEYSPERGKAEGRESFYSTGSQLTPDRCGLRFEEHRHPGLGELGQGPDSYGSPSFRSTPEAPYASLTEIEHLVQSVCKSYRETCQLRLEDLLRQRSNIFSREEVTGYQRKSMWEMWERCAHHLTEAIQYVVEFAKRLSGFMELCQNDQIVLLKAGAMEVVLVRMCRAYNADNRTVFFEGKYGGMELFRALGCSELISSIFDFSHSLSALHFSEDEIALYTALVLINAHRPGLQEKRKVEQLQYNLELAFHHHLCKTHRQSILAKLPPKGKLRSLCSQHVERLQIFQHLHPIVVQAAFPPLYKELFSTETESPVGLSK

On to `CCC(C)(c1ccc(O)cc1)c1ccc(O)cc1`, for which the outcome in assay [1], in [2], in [3], in assay [4], in assay [5] and in assay [6] was inactive. Also, the outcome in assay [11] and in assay [16] was inactive. Also, the AC50 (commonly the concentration giving half of the maximal activity seen) in assay [3] was 9.02 µM (active) and 17.8 µM (active) and 19.6 µM (active); in [7] it was 20 µM (active); in assay [8], 10.7 µM (active); in assay [9] it was 24.7 µM (active); in assay [10] it was 22.9 µM (active); in assay [12], 30 µM (active). Besides, the AC50 in [13] was 20 µM (active); in assay [14], 39 µM (active); in assay [15], 24.3 µM (active); in assay [17], 34.8 µM (active).

On to `CCCCCCCCCC[N+](C)(C)CCCCCCCCCC`, for which the call in [1], in assay [4] and in assay [16] was inactive. Further, the AC50 in assay [5] was 4.77 µM (active); in [6], 7.76 µM (active); in assay [7], 3.59 µM (active); in assay [8], 3.16 µM (active); in assay [9], 2.22 µM (active); in [11], 5.66 µM (active). Also, the AC50 was 2 µM (active) in assay [12]; 4.95 µM (active) in [13]; 4.15 µM (active) in [14]; 1.99 µM (active) in [18]; 2.01 µM (active) in assay [15]; 6.83 µM (active) in assay [17].

On to `Oc1c(Cl)c(Cl)c(Cl)c(Cl)c1Cl`, for which the result in [2], in assay [3], in assay [4], in assay [8], in [11] and in [19] was inactive. Further, the outcome in assay [13], in [14] and in [16] was inactive. Also, the AC50 was 14 µM (active) and 10.8 µM (active) in assay [5]; 13.8 µM (active) and 21.4 µM (active) in assay [6]; 13.7 µM (active) in assay [7]; 7.96 µM (active) in assay [8]; 14.7 µM (active) and 13.5 µM (active) in assay [9]; 34.5 µM (active) in assay [11]. For the same compound, the AC50 in assay [19] is 9.71 µM (active); in assay [12], 15.4 µM (active) and 13 µM (active); in assay [13] it was 26.1 µM (active); in [14] it was 14.1 µM (active); in assay [15], 10.2 µM (active) and 9.07 µM (active); in [16], 20 µM (active). For the same compound, the AC50 in assay [17] was 5.58 µM (active) and 9.79 µM (active).
